Measurements published in PubChem BioAssay AID488975 (Johns Hopkins Ion Channel Center, 2010).
Screen size: about 310,000 compounds; about 2,600 (0.84%) were called active.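 The calls were made as follows: active = B-score over 3 SD under the library average, and starting fluorescence ratio not unusually high; inactive = the rest.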 This excerpt belongs to a sample that is enriched for actives.

target: High affinity choline transporter 1 (Homo sapiens) (UniProt Q9GZV3); experiment: inhibitors of human choline transporter CHT (AID 488975); settings: CHT-expressing cells, membrane potential dye, choline response, at 10 µM; active compounds read low;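 as to B-score: choline stimulus applied at its EC90 after an EC20 pre-addition; B-score computed on integrated fluorescence ratio after choline addition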
Sequence (Q9GZV3 whole entry, looked up): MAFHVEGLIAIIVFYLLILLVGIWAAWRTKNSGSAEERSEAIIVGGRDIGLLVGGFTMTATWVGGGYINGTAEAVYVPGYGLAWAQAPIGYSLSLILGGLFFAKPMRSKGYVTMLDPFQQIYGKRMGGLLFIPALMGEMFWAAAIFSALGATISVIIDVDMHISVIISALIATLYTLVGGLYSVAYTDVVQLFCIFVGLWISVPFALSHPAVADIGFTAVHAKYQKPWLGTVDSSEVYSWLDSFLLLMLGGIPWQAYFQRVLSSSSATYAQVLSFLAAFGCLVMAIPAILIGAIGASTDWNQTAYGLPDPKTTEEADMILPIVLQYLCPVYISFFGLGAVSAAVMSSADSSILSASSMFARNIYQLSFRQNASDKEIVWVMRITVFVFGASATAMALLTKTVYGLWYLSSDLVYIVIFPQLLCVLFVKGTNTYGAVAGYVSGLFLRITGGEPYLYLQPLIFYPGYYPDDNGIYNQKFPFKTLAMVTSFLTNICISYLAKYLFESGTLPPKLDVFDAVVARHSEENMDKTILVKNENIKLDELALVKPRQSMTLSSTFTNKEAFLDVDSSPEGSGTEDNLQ

Row | SMILES | B-score
1 | CC(=O)c1c(C)[nH]c(C(=O)COC(=O)CCOc2ccc(C)cc2)c1C | inactive
2 | COc1ccc(C(=NN)c2ccc(OC)cc2)cc1 | inactive
3 | Cc1cc(C)c(S(=O)(=O)N2CCCC2CNC(=O)c2ccc3c(c2)OCO3)c(C)c1 (centres undefined) | inactive
4 | CCCCn1c(N)c(N(CCC(C)C)C(=O)CC2OC(=O)c3ccccc32)c(=O)[nH]c1=O (centres undefined) | inactive
5 | COc1ccc(NC(=O)CN(C)C(=O)c2cccc(S(=O)(=O)N3CCN(c4ccccc4)CC3)c2)cc1 | inactive
6 | Cc1ccc(Cn2ccc(NC(=O)c3cc(C(C)C)on3)n2)cc1 | inactive
7 | CN(c1ccccc1)S(=O)(=O)c1ccc(Cl)c(C(=O)OCC(=O)NCc2ccco2)c1 | inactive
8 | CN(C)CCn1c2c(c(SCC(=O)NCc3ccccc3)nc1=O)CCC2 | inactive
9 | Cc1ccc(CS(=O)(=O)c2ncc(Cl)c(C(=O)Nc3nnc(C)s3)n2)cc1 | -9.37 (active)
10 | Cc1ccc([C@@H]2CC=C(C(=O)O)[C@H](c3cccc(Cl)c3)N2S(=O)(=O)c2ccc(C)cc2)cc1 | inactive
11 | Cc1c(Cl)cccc1NC(=O)NCc1ccc(C)n1C | inactive
12 | COc1ccc(/C=C(\C#N)C(=O)NCCCn2ccnc2)cc1 | inactive
13 | Cc1ccc(NC(=O)COc2coc(CN3CCc4ccccc4C3)cc2=O)cc1Cl | inactive
14 | O=C(CC(Cc1ccccc1)C(=O)O)NCCc1ccc2c(c1)OCO2 (centres undefined) | inactive
15 | CCc1ccc(Nc2n[n+](-c3ccccc3)c(-c3cccc(Cl)c3Cl)s2)cc1 | inactive
16 | OCCCNc1nc(-c2ccccc2)c2cc(Cl)ccc2n1 | inactive
17 | Cc1cc(C)c(S(=O)(=O)n2cc(C(C)C(N)C(=O)O)c3ccccc32)c(C)c1 (centres undefined) | inactive
18 | CCc1ccc2c(c1)C(c1ccc([N+](=O)[O-])cc1)=NNC(c1ccccc1)=N2 | inactive
19 | CCN(CC(=O)Nc1c(F)cccc1F)C(=O)C1CCC1 | inactive
20 | Nc1c(-c2ccccc2)nnn1Cc1ccccc1 | inactive
21 | CCCCCCc1cc2cc(-c3nnc(-c4ccccc4)o3)c(=O)oc2cc1O | inactive
22 | O=C(N/N=C/c1cc(Br)c(O)c([N+](=O)[O-])c1)C(O)(c1ccccc1)c1ccccc1 | inactive
23 | CC(=O)Nc1nc2c(s1)C(=O)NCC(C)(C)C2 | -5.07 (active)
24 | CCOC(=O)N1CCN(C(=O)CN(c2ccc(C)c(C)c2)S(=O)(=O)c2ccccc2)CC1 | inactive
25 | CCN(CC(=O)NCc1ccc(Cl)cc1)C(=O)CSc1ccccc1 | -5.83 (active)
26 | CSc1nnc(NC(=O)c2nc(S(=O)(=O)Cc3ccc(C)cc3)ncc2Cl)s1 | inactive

Row | SMILES | B-score
27 | O=C(NCCCN1CCCC1=O)c1ccc(S(=O)(=O)Nc2ccccc2)cc1 | inactive
28 | COc1ccc(C(=O)NC(=S)NNC(=O)CCc2ccccc2)cc1 | -5.23 (active)
29 | O=C(c1cccs1)C1C(c2ccc(Br)cc2)NC(=S)NC1(O)C(F)(F)F (centres undefined) | -8.32 (active)
30 | COc1ccccc1C(=O)Nc1ccccc1C(=O)Nc1ccccc1 | inactive
31 | COc1ccc(C(=O)NC(=S)NNC(=O)c2c(-c3ccccc3)noc2C)cc1 | inactive
32 | COc1ccc(S(=O)(=O)N2CCOC2CNC(=O)C(=O)NCc2ccncc2)cc1C (centres undefined) | inactive
33 | CCN(CC)CCC(c1ccc2c(c1)OCO2)c1c(OC)cc(OC)c2c(-c3ccccc3)cc(=O)oc12 (centres undefined) | -6.84 (active)
34 | Cc1c2cnn(CC(=O)NCCCN3CC(C)CC(C)C3)c(=O)c2c(C)n1Cc1ccc(Cl)cc1 (centres undefined) | inactive
35 | CCOc1cc(N2CCOCC2)c(OCC)cc1NC(=O)COc1cccc(Cl)c1 | inactive
36 | CCn1c(SCCC(C)C)nnc1-c1c[nH]c2ccccc12 | -5.53 (active)
37 | C/C(=N\NC(=S)NCc1ccccc1)c1ccc(Cl)cc1 | inactive
38 | CCCCN(C(=O)CSCC(=O)Nc1ccc(OC)cc1)c1c(N)n(CCC)c(=O)[nH]c1=O | inactive
39 | COc1ccc(C(=O)N[C@H](C(=O)NCc2ccccc2)C(C)C)cc1 | inactive
40 | CCN(CC(=O)Nc1cccc(S(=O)(=O)N2CCCCC2)c1)Cc1ccccc1 | inactive
41 | CCCCCCSc1ccc([C@@H]2[C@@H]3C(=O)N(CC)C(=O)[C@@H]3[C@]3(C(=O)OC)CCCCN23)cc1OC | inactive
42 | Cc1[nH]c2ccccc2c1C(=O)CN1CC(C)CC(C)C1 (centres undefined) | inactive
43 | CCNC(=O)CC1C(=O)N(c2ccc(F)cc2)C(=O)N1CCc1sccc1C (centres undefined) | -5.75 (active)
44 | Cc1cc(C)c(S(=O)(=O)NCC(c2ccc3c(c2)OCO3)N2CCOCC2)c(C)c1 (centres undefined) | inactive
45 | Cc1ccc(S(=O)(=O)N2CCOCC2)cc1C(=O)Nc1ccccc1N1CCCC1 | inactive
46 | CCOC(=O)c1c(C)oc2cc(Sc3ccccc3)c(O)c(O)c12 | inactive
47 | COc1ccccc1OCCCCCCN1CCN(C)CC1 | inactive
48 | CCC(C)Sc1nnc(-c2c[nH]c3ccccc23)n1CCOC (centres undefined) | inactive
49 | C#CCOCCOCCOCCNc1nc(N2CCN(C(=O)Cn3cc(CCCCN)nn3)CC2)nc(N2CCN(C(=O)[C@H](CCCCN)n3cc(CCC(=O)O)nn3)CC2)n1 | inactive
50 | O=C(O)c1ccc(/C=C2\SC(=S)N(NC(=O)c3ccc(Br)cc3)C2=O)cc1 | -5.15 (active)
51 | O=C(c1cc(-c2ccco2)nc2ccccc12)N(Cc1nnc(-c2ccc(Cl)cc2)o1)C1CC1 | inactive
52 | O=C1N[C@@H](Cc2ccccc2)C(=O)N2[C@H]1C[C@]1(Br)c3ccccc3N(S(=O)(=O)c3ccccc3)[C@H]21 | inactive

Row | SMILES | B-score
53 | O=C(CCNC(=O)c1ccc(Br)cc1)Nc1cccc(S(=O)(=O)N2CCCCC2)c1 | inactive
54 | COc1ccc(NC(=O)CSc2nc(N)c(-c3ccccc3)c(=O)[nH]2)cc1 | inactive
55 | CCOc1ccc(NS(=O)(=O)c2ccc(C(=O)NCC(c3ccccc3OC)N3CCCC3)cc2)cc1 (centres undefined) | inactive
56 | Cc1nn(C)c(C)c1NS(=O)(=O)c1ccc(OC(F)(F)F)cc1 | inactive
57 | Cc1ccc(C(=O)NNC(=O)C(C)Oc2ccc3ccccc3c2)o1 (centres undefined) | inactive
58 | Cc1ccc(S(=O)(=O)/N=C(/NC(=S)Nc2c(C)n(C)n(-c3ccccc3)c2=O)c2ccccc2)cc1 | -6.35 (active)
59 | Cc1nc2c(c(C)nn2-c2ccccc2)c(C)c1C | inactive
60 | Cc1ccccc1-n1nnc2c(=O)oc3ccccc3c21 | -6.25 (active)
61 | Cc1ccc(C)c(OCCC(=O)Nc2cccc(S(=O)(=O)N3CCCC3)c2)c1 | inactive
62 | COc1ccc(N(C)S(=O)(=O)c2ccc3c(c2)CC(C)N3C(=O)C2CC2)c(OC)c1 (centres undefined) | inactive
63 | CCc1nc(C)cn1S(=O)(=O)c1cc([N+](=O)[O-])ccc1Cl | -5.38 (active)
64 | COCc1c(C(=O)N/N=C\c2cccnc2)nnn1-c1nonc1N | inactive
65 | CCCCn1c(N)c(N(CC(C)C)C(=O)c2ccc(Br)o2)c(=O)[nH]c1=O | inactive
66 | COc1ccc(C(=O)NCC2CCCN2S(=O)(=O)c2cccs2)cc1OC (centres undefined) | inactive
67 | O=C(NNC(=O)c1cc(-c2ccccc2Cl)nc2ccccc12)c1csc(N2CCOCC2)n1 | inactive
68 | O=C(CCCCCN1C(=O)c2cccc3cccc(c23)C1=O)NCc1ccco1 | inactive
69 | COc1ccc(N(CC(=O)N2CCCCCC2)S(=O)(=O)c2ccccc2)cc1 | inactive
70 | COc1ccc(N2C(=O)C(CC(=O)Nc3ccc(F)cc3)N(CCc3cccs3)C2=O)cc1 (centres undefined) | inactive
71 | CNC(=O)NC(=O)C(C)N1CCN(C/C=C/c2ccccc2)CC1 (centres undefined) | -6.91 (active)
72 | C/C(=N\NC(=O)c1cccc(N2CCCC2=O)c1)c1ccc(N)cc1 | inactive
73 | COc1ccc(N2C(=O)CC(SC(C)C)C2=O)cc1 (centres undefined) | inactive
74 | CC(Oc1ccc2ccccc2c1)C(=O)NNC(=S)NC(=O)c1ccco1 (centres undefined) | -5.21 (active)
75 | CC(C)Oc1ccc(CCC(=O)NNC(=S)NCc2ccccc2)cc1 | inactive
76 | COc1cc(C(=O)N2CCN(C/C=C/c3ccccc3)CC2)cc(OC)c1C | inactive
77 | C/C(=N\NC(=O)c1cccnc1)c1ccc(-c2ccccc2)cc1 | inactive
78 | Cc1cc(NS(=O)(=O)c2ccc(NC(=O)c3cccc(OC(F)F)c3)cc2)nc(C)n1 | inactive

Row | SMILES | B-score
79 | O=C(Nc1ccncc1)c1ccccc1[N+](=O)[O-] | inactive
80 | COc1ccc2c(c1)SC(C)CC2=O (centres undefined) | inactive
81 | COc1ccc(C(=O)C2CCCN(C(=O)c3ccc(OC)o3)C2)c(C)c1 (centres undefined) | inactive
82 | Cc1ccccc1OCC(=O)NNC(=O)c1ccc(-n2cncn2)c([N+](=O)[O-])c1 | inactive
83 | COc1ccccc1C(=O)NNC(=O)CCN1C(=O)/C(=C\c2ccccc2)SC1=S | inactive
84 | COc1ccccc1N(C)S(=O)(=O)c1ccc(Cl)c(C(=O)Nc2ccncc2)c1 | inactive
85 | CCN(CC)C(=O)CC(c1ccc2c(c1)OCO2)c1c(OC)cc(OC)c2c(-c3ccccc3)cc(=O)oc12 (centres undefined) | inactive
86 | COc1ccc(Cl)cc1NC(=O)CN(C)C(=O)c1cc(-c2cccs2)nn1-c1ccccc1 | inactive
87 | COc1ccc(C(=O)NC2CC2)cc1OC1CCN(Cc2cnn(C)c2)CC1 | inactive
88 | CC(=N\NC(=O)c1cc(Br)ccc1O)/C(=N/O)C(=O)Nc1ccccc1 | inactive
89 | COc1cc(C(=O)NCC(=O)N2CC=C(c3ccccc3)CC2)cc(OC)c1OC | inactive
90 | COc1ccc(Cc2nnc(SCC(=O)N(c3ccccc3)C(C)C)n(N)c2=O)cc1 | inactive
91 | COc1ccc(C(CNC(=O)c2cccc(NS(=O)(=O)c3ccc(C)c(F)c3)c2)N2CCCC2)cc1 (centres undefined) | -5.37 (active)
92 | O=C(OCC(=O)c1c[nH]c2ccccc12)c1cccc(O)c1 | -7.81 (active)
93 | CS(=O)(=O)N(CC(=O)N1CCN(c2cccc(Cl)c2)CC1)c1ccccc1 | inactive
94 | COc1ccc(CCNC(=O)C(=O)NCC2CCCN2S(=O)(=O)c2cccs2)cc1OC (centres undefined) | inactive
95 | O=C(O)c1ccc(S(=O)(=O)N2CCC(Cc3ccccc3)CC2)cc1 | inactive
96 | COc1ccc(CCNc2cc(N3CCN(C(=O)c4ccccc4OC)CC3)ccc2[N+](=O)[O-])cc1OC | inactive
97 | CCOC(=O)[C@H]1[C@H]2COc3ccc(Cl)cc3[C@@H]2N2C(=O)c3cc(C)ccc3NC(=O)[C@@]12C | inactive
98 | CN(C)C1=NC[C@H](Cc2ccccc2)N1CCc1ccc(F)cc1 | inactive
99 | CCC(C)NC(=O)Cn1nc(C(F)(F)F)c2c1CCC2 (centres undefined) | inactive
100 | O=C(O/N=C(/c1ccccc1)c1ccncc1)c1ccccc1[N+](=O)[O-] | -5.03 (active)
101 | O=C(Nc1ccn(Cc2ccccc2)n1)c1n[nH]c([N+](=O)[O-])c1Cl | -5.17 (active)
102 | CC1=NNC(=O)C1Cc1c(Cl)cccc1Cl (centres undefined) | inactive
103 | O=C(NCCc1ccc2c(c1)OCCO2)c1cc2ccccc2o1 | -5.1 (active)
104 | Nc1nonc1-n1nnc(C(=O)N/N=C/c2ccccc2O)c1CN1CCCC1 | inactive
